Consider 6 compounds from PubChem BioAssay (NCI).

Values joined by “and” are separate entries in the source; they are usually repeats but may differ in a detail not shown here. Equal entries are not always repeated. Compounds without any hit were thinned out: in the full panel of roughly 83,000, 20% have a hit.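 Growth was measured after 48 h exposure to one concentration of compound in 96-well plates. Values under 10 count as active.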 Active and inactive are the calls of the source.

Among the test systems are NCI-H226 lung; NCI-H322M lung; HOP-62 NSCLC; NCI-H460 lung; HOP-92 NSCLC; NCI-H522 lung; A549/ATCC NSCLC; 786-0 renal; COLO 205 colon; DU-145 prostate; K-562 leukemia; MALME-3M melanoma; MDA-MB-231 breast; RXF 393 renal; SF-268 CNS; SF-295 CNS; SF-539 CNS; UACC-257 melanoma; M14 melanoma; NCI-H23 lung.
Holding throughout (assay): NCI-60 one-dose screen, 48 h (100 = growth as untreated, 0 = no growth, -100 = all killed)
Details in all cases: 10 µM unless noted

In the case of `Cc1cccc(/C=C\C(=O)c2ccccc2)c1`, the growth with NCI-H226 lung was 111% (inactive) and 95.5% (inactive); with NCI-H322M lung, 97% (inactive) and 93.7% (inactive); in the assay on HOP-62 NSCLC, 98.5% (inactive) and 111% (inactive); in the assay with NCI-H460 lung, 109% (inactive) and 100% (inactive); in the assay on HOP-92 NSCLC, 81.3% (inactive); in the assay with NCI-H522 lung it was 95.3% (inactive). Moreover, the growth in the assay with A549/ATCC NSCLC is 87.7% (inactive) and 92.8% (inactive); in the assay with 786-0 renal it was 79.7% (inactive); in the assay with COLO 205 colon, 112% (inactive) and 114% (inactive); with DU-145 prostate, 99.9% (inactive) and 104% (inactive); with K-562 leukemia, 67% (inactive) and 3.91% (active); with MALME-3M melanoma, 91.5% (inactive). For the same compound, the growth in the assay with MDA-MB-231 breast was 94% (inactive) and 110% (inactive); in the assay with RXF 393 renal, 118% (inactive) and 96.8% (inactive); in the assay with SF-268 CNS, 105% (inactive) and 99.5% (inactive); with SF-295 CNS, 116% (inactive) and 95.7% (inactive); in the assay on SF-539 CNS it was 112% (inactive) and 108% (inactive); with UACC-257 melanoma, 102% (inactive) and 109% (inactive). Also, the growth in the assay with M14 melanoma was 98.5% (inactive).

On to `Cc1n[nH]c(=O)n(/N=C\c2c[nH]c3ccccc23)c1=O`, for which the growth in the assay with NCI-H226 lung is 103% (inactive); in the assay on NCI-H322M lung it was 94.2% (inactive); with HOP-62 NSCLC, 96.1% (inactive); with NCI-H460 lung it was 107% (inactive); in the assay with HOP-92 NSCLC, 84.2% (inactive); with NCI-H522 lung it was 94.1% (inactive). The growth in the assay with A549/ATCC NSCLC is 93.1% (inactive); in the assay with 786-0 renal, 123% (inactive); with COLO 205 colon it was 104% (inactive); with DU-145 prostate, 118% (inactive); with K-562 leukemia, 93.7% (inactive); with MALME-3M melanoma it was 97% (inactive). Besides, the growth was 123% (inactive) with MDA-MB-231 breast; 96.3% (inactive) with RXF 393 renal; 99.6% (inactive) in the assay on SF-268 CNS; 102% (inactive) with SF-295 CNS; 104% (inactive) in the assay with SF-539 CNS; 104% (inactive) in the assay with UACC-257 melanoma. Besides, the growth with M14 melanoma is 121% (inactive).

As for `S=C(S)N1CCCC1`, the growth with NCI-H23 lung is 108% (inactive) and 102% (inactive); with NCI-H226 lung, 108% (inactive) and 111% (inactive); in the assay on NCI-H322M lung, 107% (inactive) and 97.7% (inactive); in the assay with NCI-H460 lung, 62.2% (inactive); with HOP-92 NSCLC, 91.9% (inactive) and 88% (inactive); with NCI-H522 lung, 8.09% (active) and -11.7% (active). The growth in the assay on 786-0 renal is 103% (inactive) and 106% (inactive); with COLO 205 colon, 60.7% (inactive) and 49.9% (inactive); in the assay on DU-145 prostate it was 105% (inactive) and 128% (inactive); in the assay with K-562 leukemia, 39.6% (inactive) and 76.5% (inactive); in the assay on MALME-3M melanoma, 96.1% (inactive) and 99.7% (inactive); with MDA-MB-231 breast it was 92.3% (inactive) and 125% (inactive). For the same compound, the growth in the assay with RXF 393 renal was 112% (inactive) and 125% (inactive); in the assay on SF-268 CNS, 97% (inactive) and 116% (inactive); with SF-295 CNS, 112% (inactive) and 103% (inactive); in the assay on SF-539 CNS, 110% (inactive) and 128% (inactive); in the assay with UACC-257 melanoma it was 96.5% (inactive) and 92.6% (inactive); in the assay with M14 melanoma, 93.8% (inactive) and 101% (inactive).

Turning to `C[N+](C)(C)CN1C(=O)c2ccccc2C1=O`, the growth in the assay on NCI-H23 lung is 105% (inactive); with NCI-H226 lung it was 112% (inactive); in the assay on NCI-H460 lung it was 105% (inactive); with NCI-H522 lung it was 90.9% (inactive); in the assay with A549/ATCC NSCLC, 99.8% (inactive); with 786-0 renal, 104% (inactive). Also, the growth is 104% (inactive) in the assay with COLO 205 colon; 113% (inactive) with DU-145 prostate; 92% (inactive) with K-562 leukemia; 114% (inactive) with MDA-MB-231 breast; 105% (inactive) in the assay with RXF 393 renal; 110% (inactive) with SF-268 CNS. The growth in the assay on SF-539 CNS is 99.5% (inactive); in the assay with UACC-257 melanoma, 97.8% (inactive); in the assay with M14 melanoma it was 103% (inactive).

For the compound `N#C/C(=C/c1c(O)ccc2ccccc12)C(N)=O`, the growth in the assay on NCI-H23 lung is 87.1% (inactive); with NCI-H226 lung it was 89% (inactive); in the assay on NCI-H322M lung, 107% (inactive); in the assay with NCI-H460 lung it was 103% (inactive); in the assay with NCI-H522 lung, 76.4% (inactive); in the assay with A549/ATCC NSCLC it was 107% (inactive). Besides, the growth with 786-0 renal is 83.6% (inactive); with COLO 205 colon, 105% (inactive); with DU-145 prostate, 104% (inactive); in the assay on K-562 leukemia, 97.4% (inactive); in the assay with MALME-3M melanoma, 99.4% (inactive); in the assay on MDA-MB-231 breast, 86.4% (inactive). Also, the growth was 98.3% (inactive) with RXF 393 renal; 95.4% (inactive) in the assay with SF-268 CNS; 91.2% (inactive) in the assay on SF-295 CNS; 102% (inactive) with SF-539 CNS; 106% (inactive) with UACC-257 melanoma; 94.5% (inactive) with M14 melanoma.

For `COc1ccc(Cn2c(NCCN=C(N)N)nc(=O)n(Cc3ccc(F)cc3)c2=O)cc1`, the growth in the assay with NCI-H226 lung was 97.3% (inactive) and 95.3% (inactive); with NCI-H322M lung, 83% (inactive) and 90.7% (inactive); in the assay with HOP-62 NSCLC it was 71.6% (inactive) and 85.7% (inactive); with NCI-H460 lung, 106% (inactive) and 104% (inactive); in the assay on HOP-92 NSCLC, 82.8% (inactive); in the assay with NCI-H522 lung, 90.2% (inactive) and 97.2% (inactive). Also, the growth is 108% (inactive) and 107% (inactive) in the assay on A549/ATCC NSCLC; 98.5% (inactive) and 103% (inactive) with 786-0 renal; 105% (inactive) and 97.8% (inactive) with COLO 205 colon; 104% (inactive) and 115% (inactive) in the assay on DU-145 prostate; 89.6% (inactive) and 94% (inactive) in the assay with K-562 leukemia; 91.7% (inactive) and 91.1% (inactive) in the assay on MALME-3M melanoma. For the same compound, the growth in the assay on MDA-MB-231 breast is 107% (inactive) and 103% (inactive); in the assay on RXF 393 renal, 95.5% (inactive) and 109% (inactive); in the assay on SF-268 CNS, 61.8% (inactive) and 52.5% (inactive); in the assay with SF-295 CNS it was 102% (inactive); in the assay with SF-539 CNS, 102% (inactive) and 89.7% (inactive); in the assay with UACC-257 melanoma, 89.4% (inactive) and 101% (inactive). In addition, the growth with M14 melanoma was 97.9% (inactive) and 100% (inactive).
